Assay results reported in PubChem BioAssay (NCATS).
Inconclusive results are not listed. Values without a mark were called inactive. The source made the active and inactive calls. The call rests on the fitted dose curve; in most records, active means well fitted inhibition curve with a large enough effect; inconclusive means small, poorly fitted or top-dose-only effect; inactive means no such curve, though single readings can be large or run the other way.

Test system: Zika virus NS2B-NS3 protease (unlinked)
Experiment: Optimization of GU AMC qHTS for Zika virus inhibitors: Unlinked NS2B-NS3 protease assay (AID 1347151); further: nearly all actives have a fitted effect of over 80% in size;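 on activity change, negative = inhibition: 0% = no-inhibitor control and -100% = no-enzyme control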
Conditions: recombinant ZIKV NS2B-NS3 protease, fluorogenic AMC substrate; series mostly up to 52.5 µM; activity change, negative = inhibition: at the top concentration
In short: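 In this qHTS, compounds acted on 25 nM unlinked Zika NS2B–NS3 in pH 8.0 Tris/Tween buffer. Cleavage of an AMC peptide ran 15 min at room temperature, to about 20% conversion.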
Potency means the concentration at half of the fitted maximal effect.

| Structure (SMILES) | activity change, negative = inhibition | Potency |
| --- | --- | --- |
| Fc1cccc(/C=N/N=C/c2cccc(F)c2)c1 | -5.48% | – |
| O=C(O)CC[C@@H](C(=O)O)N1C(=O)c2ccccc2C1=O | 231% | – |
| C[N+]1(C)C2CC(OC(=O)[C@H](CO)c3ccccc3)CC1C1OC12 (stereo partly specified) | – | inactive |
| CCOC(=O)N1CCN(/[N+]([O-])=N/Oc2ccc([N+](=O)[O-])cc2[N+](=O)[O-])CC1 | -11.7% | – |
| Fc1ccc2[nH]c(CN3CCN(c4ccccn4)CC3)cc2c1 | -8.95% | – |
| Nc1nc(Nc2ccccc2)nc2c1ncn2[C@@H]1O[C@H](CO)[C@@H](O)[C@H]1O | 2.53% | – |
| C#C[C@]1(O)CC[C@H]2[C@@H]3CCC4=Cc5oncc5CC4(C)[C@H]3CCC21C (stereo partly specified) | -2.09% | – |
| Brc1cc2c(cc1[C@H]1Nc3ccccc3[C@H]3C=CC[C@H]31)OCO2 | -8.63% | – |
| O=[N+]([O-])c1ccc(CNc2nc(NCc3cccc(C(F)(F)F)c3)nc3nc[nH]c23)cc1 | -4.58% | – |
| NCCCS(=O)(=O)O | -3.65% | – |
| CC(C)NC[C@@H](O)c1ccc(O)c(O)c1 | 7.14% | – |
| S=C(S)OC1CC2CC1C1CCCC21 (stereo unspecified) | -8.03% | – |
| O=[N+]([O-])c1ccc(CSc2ncnc3c2ncn3[C@@H]2O[C@H](CO)[C@@H](O)[C@H]2O)cc1 | 2.67% | – |
| Brc1c(Br)c(Br)c2n[nH]nc2c1Br | – | 26.7 µM (active) |
| O=C(/C=C/c1ccc(O)c(O)c1)OCCc1ccccc1 | – | 6.7 µM (active) |
| CN(CCCOc1ccc(Cc2ccccc2)cc1)CCC(=O)O | 11.2% | – |
| O=C(c1ccc(OCCCc2cnc[nH]2)cc1)C1CC1 | 2.83% | – |
| N=c1ccn2c(n1)O[C@H]1[C@H](O)[C@@H](CO)O[C@H]12 | 3.94% | – |

| Structure (SMILES) | activity change, negative = inhibition | Potency |
| --- | --- | --- |
| C=CC(C)=C[C@@]1(C)SC(=O)C(C)=C1O | 9.22% | – |
| O=C(CCSCc1ccco1)NNC(=O)N1Cc2ccccc2Oc2ccc(Cl)cc21 | -9.13% | – |
| CC(C)(C)c1ccc(S(=O)(=O)/C=C/C#N)cc1 | 5.99% | – |
| O=C(/C=C/c1ccc(O)cc1)c1ccc(O)cc1O | 2.11% | – |
| O=C1/C(=C/c2ccsc2)CC/C1=C\c1cccs1 | -15.3% | – |
| Cc1cn([C@H]2CC(N=[N+]=[N-])[C@@H](CO)O2)c(=O)[nH]c1=O (stereo partly specified) | 0.0256% | – |
| O=C1NC(=O)/C(=C/c2ccc3nccnc3c2)S1 | -8.24% | – |
| NCC1OC(O[C@H]2[C@H](O)[C@@H](OC3C(O)C(N)CC(N)C3OC3OC(CO)C(O)C(O)C3N)O[C@@H]2CO)C(N)C(O)C1O (stereo partly specified) | 5.21% | – |
| Nc1nc(Cl)nc2c1ncn2[C@@H]1O[C@H](COP(=O)(O)OP(=O)(O)OP(=O)(O)O)[C@@H](O)[C@H]1O | -14.3% | – |
| N#C/C(=C\c1ccc(-c2cc(Cl)ccc2Cl)o1)C(=O)Nc1cccc2ncccc12 | – | 26.7 µM (active) |
| CC1(C)CCC=[N+]1[O-] | 4.49% | – |
| CN=c1nc(-c2ccccc2)n(-c2ccccc2)s1 | 0.576% | – |
| COCCOc1cc2nc[nH]c(=O)c2cc1OCCOC | -7.81% | – |
| CN1CCc2cc(NC(=O)Nc3cccnc3)ccc21 | -12.8% | – |
| NC(N)=NC(=O)c1nc(Cl)c(N2CCCCCC2)nc1N | -15.9% | – |
| C[N+](C)(C)CCOP(=O)(O)OP(=O)([O-])OC[C@H]1O[C@@H](n2ccc(N)nc2=O)[C@H](O)[C@@H]1O | -5.59% | – |
| CCNc1nc2c(ncn2[C@H]2C[C@H](O)[C@@H](CO)O2)c(=O)[nH]1 | -4.87% | – |
| CN1CCc2cccc3c2C1Cc1ccc(O)c(O)c1-3 (stereo unspecified) | – | 26.7 µM (active) |
